{
  "source": "the supplement of paper PMC6555819",
  "data": [
    {"tested_on": "VDR:RXRa (NR concentration 270 nM, RXRa partner concentration 90 nM)", "assay": "PBM binding z-score (relative to random genomic background probes); higher = stronger binding; sequences stand for … in GC…GCGATTGACAGCGTAGAATGAAGG", "experimental": "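Protein-binding microarray (Agilent 4x180K custom design, double-stranded 60-nt probes: 5' GC cap, 34-nt variable region, 24-nt constant primer region; full probe sequence given). Purified or IVT nuclear receptor:RXRα heterodimers (3:1 NR:RXRα, mostly 270:90 nM) or homodimers were incubated for 1 h in PBS with 2% milk and no ligand, then detected with Alexa488 antibodies. Fluorescence from o1-orientation probes (~5 replicates averaged) was converted to z-scores against 500 random hg19 background probes. Variable regions are seed direct-repeat (DR0–DR5) sites, all their single-nucleotide variants and half-site ablations.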", "values": [
      {"sequence": "CCTGCTAGGTCGTGGTCAGCTAATCTACAGTATG", "PBM binding z-score": -0.0552},
      {"sequence": "TGAATGAGGTTATAAGATCAGGGAACGTTGCAAA", "PBM binding z-score": 0.749},
      {"sequence": "GCTAGCAGGCCATTTGGGACACTCAATGACGGGC", "PBM binding z-score": -0.447},
      {"sequence": "AGTCAAAGTTCATCTAGGTAACTTAAGATATGCT", "PBM binding z-score": 4.95},
      {"sequence": "AGAATGAGGTTATTAAGATCAGGGTATTGCGGTC", "PBM binding z-score": 2.43},
      {"sequence": "CCTACTAGGCCATCAGGTCATTGATATCAACGTT", "PBM binding z-score": 2.26},
      {"sequence": "ATTTCTAGGTAAAGTTCAGTGAAAGATCGATAGA", "PBM binding z-score": 2.11},
      {"sequence": "TCCAGTAGGTTAGGGGCATTCAGAATGGCGTCGA", "PBM binding z-score": 0.702},
      {"sequence": "CGTCCAAGGTCCTAGGAGGTCAGTGAAGACAGAT", "PBM binding z-score": 2.88},
      {"sequence": "AGAATGATGTTAAGATCAGGGAAACAGAATACAT", "PBM binding z-score": -0.114},
      {"sequence": "CATACAGGGTCAGCTAGGCCAGAGAAGGGACGGC", "PBM binding z-score": 3.84},
      {"sequence": "TAGCCTAGGTCATTCAGGGGCCAGTCTAGAAAGC", "PBM binding z-score": 2.76},
      {"sequence": "CCTACTGGGCAAAAGGTCATTGATTCCAATGCTC", "PBM binding z-score": 4.44},
      {"sequence": "AGCATGAGGTTATACGTAGATCAGGGAAGAAAGT", "PBM binding z-score": 1.44},
      {"sequence": "TCATATAGGTAATACAGGTGAAGGTCGGCATCTA", "PBM binding z-score": 1.62},
      {"sequence": "TCAATGAGGTTAAAGATCAGGGAACGTGGCGTCG", "PBM binding z-score": 2.04},
      {"sequence": "TGAATGAGGTTAAAGATCAGGGCACGTGGCGTCG", "PBM binding z-score": 2.19},
      {"sequence": "TAGCCTAGGTCATTGGGCAAGTATAGTACGCATC", "PBM binding z-score": 2.09},
      {"sequence": "CCTACTGGGCCATTCAGAGGTCATTGACCATATG", "PBM binding z-score": 3.83},
      {"sequence": "TCTATTAGTTGATTAGGCCAACCGAAACAGCGGA", "PBM binding z-score": 0.618},
      {"sequence": "AGTCAAAGTTCATCTAGGTAACGCAAGATATGCT", "PBM binding z-score": 4.91},
      {"sequence": "TTACCAAGGTGAGCTCAGGTCGTTGATCCAACTC", "PBM binding z-score": 1.81},
      {"sequence": "CCTCGGAGCACAGAAGGTCAGAGCTGTCCGCTTT", "PBM binding z-score": 1.33},
      {"sequence": "AGATTGAGGTTAAGATCAGGGAAACAGAATACAT", "PBM binding z-score": 1.42},
      {"sequence": "ACTAGCAGGCCAAGGCTCACTCAAGATTAGTCCG", "PBM binding z-score": -0.781},
      {"sequence": "GCTATTAGTTGAAAGGGTAACCGAATGATTCTCG", "PBM binding z-score": 0.289},
      {"sequence": "CCGACTCGGGCAAAGGTTACCATACTCAGTACGA", "PBM binding z-score": 1.33},
      {"sequence": "CAAACTAGGTCAAGATGTCAAAGTCCGCTTCCCG", "PBM binding z-score": 2.2},
      {"sequence": "TGAATGAGGTTATGAGATCAGGGAACGTTGCAAA", "PBM binding z-score": 0.987},
      {"sequence": "TCAAGCAGGCCAGAGGGTCACTCAAGAGGTACGG", "PBM binding z-score": 1.52},
      {"sequence": "TTACCAAGGTGAAGGTCCTTGATCCCTCTGTAGA", "PBM binding z-score": 0.388},
      {"sequence": "ACTATTAGTTGACTTAGGCCAACCGATACGACGC", "PBM binding z-score": 0.432},
      {"sequence": "GCGACAGGGGCATCAGCAGGTTACCATAACTTAA", "PBM binding z-score": 0.517},
      {"sequence": "CAAACTAGGTCACGATAGGTCAAAGTCGAATGAC", "PBM binding z-score": 5.51},
      {"sequence": "CGTCCAAGGTCATAGGAGGTCAGTGAGGACAGAT", "PBM binding z-score": 7.07},
      {"sequence": "TCTAGTTGGTCACGGAGGTCAGACACGACGGGTA", "PBM binding z-score": 4.68},
      {"sequence": "ACTCGGAAGACAAAGGTCAGAGCTACGCCAGTGA", "PBM binding z-score": 2.63},
      {"sequence": "CGAAGTAGGTCATCCAGGACAGTGAATACATTGA", "PBM binding z-score": 5.12},
      {"sequence": "CGTCCAACGTCAGAGAGGTCAGTGAATGCCGAGT", "PBM binding z-score": 3.23},
      {"sequence": "TCTATTAGTTGACTAGGGCAACCGAAACAGCGGA", "PBM binding z-score": 0.704}
    ]}
  ]
}
